One experiment relates to Klebsiella pneumoniae. As to conditions: Concentration 32 ug.mL-1; ASSAY_TEST Inhibition of Bacterial Growth; detection method Absorption (OD600); MEDIA CAMHB; plate type 384well; NBS; CORNING #3640; time 18 hr.
Another experiment has as its system Candida albicans. As to conditions: 32 ug/mL.
The subject of the next experiment is Cryptococcus neoformans. As to conditions: Concentration 32 ug.mL-1; ASSAY_TEST Inhibition of Fungal Growth; detection method Resazurin; Absorption (OD600-OD570); plate type 384well; NBS; CORNING #3640.

Entries with a potency or affinity are not part of this list.

The text below walks through data of ChEMBL document CHEMBL4513135, “CO-ADD screening of IQOG CSIS (Spain) compounds”.

As to `COC1=C(C#N)CCC(=O)N1`, the Inhibition in the experiment on Klebsiella pneumoniae is 12.74%; in the experiment on Candida albicans, 0.89%; in the experiment with Cryptococcus neoformans, -77.28%.

Regarding `COc1cc(C2c3ccc4ccccc4c3Oc3nc4c(c(N)c32)CCCC4)ccc1O.Cl` (stereo unspecified), the figures for the Inhibition in the experiment with Klebsiella pneumoniae, in the experiment with Candida albicans and in the experiment with Cryptococcus neoformans were -2.62%, -0.98% and -5.33%, respectively.

Consider `Cc1ccc(C2c3c(Cl)nnnc3Oc3ccc4ccccc4c32)cc1` (stereo unspecified), for which the Inhibition with Klebsiella pneumoniae was 9.62%; in the experiment on Candida albicans it was 2.22%; with Cryptococcus neoformans it was -3.15%.

As for `N#Cc1c(N)nc(NCCCC2CCN(Cc3ccccc3)CC2)c(C#N)c1-c1ccccc1`, the Inhibition with Klebsiella pneumoniae was 32.61%; in the experiment on Candida albicans, 1.5%; with Cryptococcus neoformans it was -34.35%.

As to `COc1ccccc1C1C(C#N)=C(N)Oc2ccc3ccccc3c21` (stereo unspecified), the Inhibition with Klebsiella pneumoniae is 9.04%; in the experiment with Candida albicans, 2.24%; with Cryptococcus neoformans it was -18.76%.

Turning to `Nc1c2c(nc3c1CC(c1c(Cl)cccc1Cl)C(=O)N3)CCCC2` (stereo unspecified), the Inhibition with Klebsiella pneumoniae was 0.93%; in the experiment with Candida albicans, -0.19%; in the experiment with Cryptococcus neoformans it was -92.02%.

On to `N#Cc1c(N)nc2c(c1-c1ccccc1)CN(Cc1ccccc1)CC2`, for which the Inhibition in the experiment with Klebsiella pneumoniae was 16.71%; in the experiment with Candida albicans, 1.07%; in the experiment on Cryptococcus neoformans, -3.99%.

`Cl.ClCCCN1CCCCC1`: the figures for the Inhibition with Klebsiella pneumoniae, in the experiment on Candida albicans and in the experiment with Cryptococcus neoformans were 13.52%, 1.17% and -10.65%, respectively.

For the molecule `Cn1c(C(=O)N2CCOCC2)cc2cc(OCCCC3CCN(Cc4ccccc4)CC3)ccc21`, the Inhibition in the experiment with Klebsiella pneumoniae is 2.68%; in the experiment on Candida albicans, 1.38%; in the experiment with Cryptococcus neoformans, -96.05%.

Turning to `CN(N=O)C(=O)NC1(C(=O)O)CC1c1ccccc1` (stereo unspecified), the Inhibition is 23.72% in the experiment on Klebsiella pneumoniae, 1.7% in the experiment on Candida albicans and -0.92% in the experiment on Cryptococcus neoformans.

Regarding `CC/C(C)=N/NC(=O)Cc1c[nH]c2ccccc12`, the values for the Inhibition in the experiment on Klebsiella pneumoniae, in the experiment with Candida albicans and in the experiment with Cryptococcus neoformans were 0.18%, -0.57% and -5.32%, respectively.

Turning to `O=C(N/N=C/c1c[nH]c2ccccc12)c1ccc(Cl)cc1`, the Inhibition with Klebsiella pneumoniae was 14.79%; with Candida albicans it was 0.77%; in the experiment with Cryptococcus neoformans, -0.09%.

On to `Cl.NC1(C(=O)O)CC1c1cccc(Cl)c1` (stereo unspecified), for which the Inhibition in the experiment with Klebsiella pneumoniae is 18.53%; in the experiment on Candida albicans, 2.81%; in the experiment with Cryptococcus neoformans, -0.59%.

Consider `N#Cc1c(N)nc(NCCC2CCN(Cc3ccccc3)CC2)c(C#N)c1-c1ccccc1`, for which the Inhibition with Klebsiella pneumoniae is 5.9%; in the experiment on Candida albicans, 4.31%; with Cryptococcus neoformans, -17.88%.

On to `Cc1cnc2ccc(Cl)cn12`, for which the Inhibition was 22.77% with Klebsiella pneumoniae, 0.97% with Candida albicans and 1.56% in the experiment on Cryptococcus neoformans.

Regarding `Nc1c2c(nc3c1C(c1ccc([N+](=O)[O-])cc1)c1ccc4ccccc4c1O3)CCCC2` (stereo unspecified), the values for the Inhibition with Klebsiella pneumoniae, with Candida albicans and in the experiment with Cryptococcus neoformans were -17.7%, -1.86% and -5.85%, respectively.

As for `CC1(C)OC(=O)C(=Cc2ccc([N+](=O)[O-])cc2)C(=O)O1`, the Inhibition is 18.71% with Klebsiella pneumoniae, 1.46% in the experiment with Candida albicans and -6.06% in the experiment with Cryptococcus neoformans.

As to `Cn1ccnc1C1C2=C(CC(C)(C)CC2=O)Oc2nc3c(c(N)c21)CCCC3` (stereo unspecified), the results for the Inhibition in the experiment with Klebsiella pneumoniae, in the experiment with Candida albicans and in the experiment on Cryptococcus neoformans were 9.51%, 1.3% and -60.42%, respectively.

For `COc1ccc(-c2cc(-c3cc4c(C)cc(C)cc4nc3Cl)cc(=O)[nH]2)cc1`, the results for the Inhibition in the experiment on Klebsiella pneumoniae, with Candida albicans and in the experiment on Cryptococcus neoformans were 4.51%, 1.74% and 0.64%, respectively.

`C#CCN1CCc2nc3nc(N(C)C)c(C#N)cc3c(N)c2C1`: the Inhibition is 15.18% in the experiment on Klebsiella pneumoniae, 3.18% with Candida albicans and -99.98% in the experiment on Cryptococcus neoformans.

As for `Cn1c(CO)cc2cc(OCCCC3CCN(Cc4ccccc4)CC3)ccc21`, the Inhibition with Klebsiella pneumoniae is -2.86%; in the experiment with Candida albicans it was 2.07%; in the experiment with Cryptococcus neoformans, -53.31%.

Take `CCC(Cc1ccccc1)NNC(=O)c1cc2ccccc2[nH]1` (stereo unspecified): the figures for the Inhibition with Klebsiella pneumoniae, in the experiment on Candida albicans and with Cryptococcus neoformans were -8.95%, 1.13% and -1.62%, respectively.

`COc1ccccc1C1c2ccc3ccccc3c2Oc2nc3c(c(N)c21)CCCC3` (stereo unspecified): the values for the Inhibition in the experiment with Klebsiella pneumoniae, with Candida albicans and in the experiment with Cryptococcus neoformans were 8.8%, 0.31% and -4.38%, respectively.

As to `CN1C/C(=C\Cl)n2c1c(C#N)c(-c1ccccc1)c(C#N)c2=O`, the Inhibition in the experiment on Klebsiella pneumoniae is 4.05%; with Candida albicans it was 3.56%; with Cryptococcus neoformans, -47.27%.

For `N#Cc1ccc(Br)cc1N`, the results for the Inhibition in the experiment on Klebsiella pneumoniae, in the experiment on Candida albicans and in the experiment with Cryptococcus neoformans were 26.43%, 18% and -4.02%, respectively.

For the molecule `Cl.ClCCCCCN1CCCCC1`, the results for the Inhibition in the experiment on Klebsiella pneumoniae, in the experiment with Candida albicans and with Cryptococcus neoformans were 6.55%, 2.45% and -4.11%, respectively.

As to `COc1ccc(-c2cc(-c3cc4ccc(OC)cc4nc3Cl)cc(=O)[nH]2)cc1`, the Inhibition was 4.32% in the experiment on Klebsiella pneumoniae, -0.61% with Candida albicans and -66.65% in the experiment with Cryptococcus neoformans.

For `C/C(=N\NC(=O)c1cc2ccccc2n1Cc1ccccc1)C1CC1`, the results for the Inhibition in the experiment on Klebsiella pneumoniae, in the experiment with Candida albicans and in the experiment on Cryptococcus neoformans were 4.04%, 0.9% and -0.08%, respectively.

`CCOC(=O)c1c[nH]c2ccc(OC)cc12`: the Inhibition in the experiment on Klebsiella pneumoniae is 1.49%; in the experiment with Candida albicans it was 3.61%; in the experiment with Cryptococcus neoformans it was -7.29%.

Regarding `N#C[C@]1(Br)C(=N)Oc2ccc3ccccc3c2[C@@H]1c1ccc([N+](=O)[O-])cc1`, the results for the Inhibition in the experiment with Klebsiella pneumoniae, in the experiment on Candida albicans and in the experiment on Cryptococcus neoformans were 5.78%, 6.21% and -3.1%, respectively.

Consider `O=Cc1ccc(OCCO[N+](=O)[O-])cc1`, for which the Inhibition was 8.5% in the experiment on Klebsiella pneumoniae, 5.46% in the experiment with Candida albicans and -2.32% in the experiment with Cryptococcus neoformans.

For `C#CCNc1nc(NCCCC2CCN(Cc3ccccc3)CC2)c(C#N)cc1C#N.Cl`, the Inhibition with Klebsiella pneumoniae is -17.1%; with Candida albicans it was 1.71%; in the experiment with Cryptococcus neoformans it was -40.38%.

As to `CNC(=O)c1cc2cc(OCc3ccccc3)ccc2n1C`, the Inhibition was 4.29% in the experiment with Klebsiella pneumoniae, 3.06% in the experiment with Candida albicans and -45.34% in the experiment with Cryptococcus neoformans.

For `N#CC1=C(N)Oc2ccc3ccccc3c2C1c1cccc([N+](=O)[O-])c1` (stereo unspecified), the Inhibition in the experiment on Klebsiella pneumoniae was 6.14%; in the experiment on Candida albicans it was 10.7%; with Cryptococcus neoformans, -44.61%.

As for `Cl.OCC1CCN(Cc2ccccc2)CC1`, the Inhibition with Klebsiella pneumoniae is 15.06%; in the experiment with Candida albicans it was 1.47%; with Cryptococcus neoformans, -2.26%.

Regarding `C#CCN(C)Cc1cc2cc(OCOc3ccc4c(c3)cc(CN(C)CC#C)n4C)ccc2n1C`, the Inhibition with Klebsiella pneumoniae was 2.59%; in the experiment on Candida albicans it was -0.1%; with Cryptococcus neoformans it was -41.21%.

With `COc1ccc(C2c3c(ccc4ccccc34)OC(=NBr)C2(Br)C#N)cc1OC` (stereo unspecified), the Inhibition was 4.11% with Klebsiella pneumoniae, 18% in the experiment on Candida albicans and -72.67% in the experiment with Cryptococcus neoformans.
